KCNQ2 enhance: enhances the rat KCNQ2 potassium channel. B-score at 10 µM. 310,000 tested, 0.54% active. CHO-K1 KCNQ2, FluxOR thallium flux fluorescence; stronger effect = higher value. AID 2239;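 active = fluorescence ratio B-score at least 3 SD of library B-scores, with initial fluorescence B-score within 3 of them, cut at about 5.3 in these data; same plate scores as AID 2156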;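 also: B-score of peak minus minimum over baseline fluorescence ratio after K+ and Tl+ stimulus; positive B-score means potentiation of KCNQ2 with more thallium influx and brighter signal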
Target sequence (O88943 whole entry, looked up): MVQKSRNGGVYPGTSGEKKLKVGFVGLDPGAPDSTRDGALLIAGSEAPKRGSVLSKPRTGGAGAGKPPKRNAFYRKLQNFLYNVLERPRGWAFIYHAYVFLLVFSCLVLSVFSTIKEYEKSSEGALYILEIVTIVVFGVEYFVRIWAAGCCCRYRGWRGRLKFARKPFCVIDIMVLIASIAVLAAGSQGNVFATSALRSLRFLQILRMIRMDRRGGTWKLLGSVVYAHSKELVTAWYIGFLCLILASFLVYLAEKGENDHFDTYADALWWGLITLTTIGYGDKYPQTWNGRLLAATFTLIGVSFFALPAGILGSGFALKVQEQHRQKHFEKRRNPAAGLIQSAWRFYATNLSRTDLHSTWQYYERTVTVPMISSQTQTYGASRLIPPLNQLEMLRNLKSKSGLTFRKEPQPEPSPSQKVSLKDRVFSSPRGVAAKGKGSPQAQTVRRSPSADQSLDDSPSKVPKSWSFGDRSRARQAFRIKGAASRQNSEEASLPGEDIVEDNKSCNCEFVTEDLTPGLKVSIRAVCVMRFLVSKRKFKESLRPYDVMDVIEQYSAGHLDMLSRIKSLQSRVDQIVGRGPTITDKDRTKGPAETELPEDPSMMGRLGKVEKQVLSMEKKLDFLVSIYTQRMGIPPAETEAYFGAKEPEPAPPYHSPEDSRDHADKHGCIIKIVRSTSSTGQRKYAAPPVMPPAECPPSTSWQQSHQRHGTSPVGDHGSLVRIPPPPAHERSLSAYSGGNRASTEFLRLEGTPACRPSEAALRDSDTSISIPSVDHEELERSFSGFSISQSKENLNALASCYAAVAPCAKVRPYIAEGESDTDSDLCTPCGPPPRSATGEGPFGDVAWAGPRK
KCNQ2 block: blocks the rat KCNQ2 potassium channel. O88943. CHO-K1 KCNQ2, FluxOR thallium flux, 20 min; stronger effect = lower value. B-score at 10 µM. 310,000 tested, 1.1% active. AID 2156;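 active = fluorescence ratio B-score at most minus 3 library SDs, with starting brightness B-score within 2 library SDs, cut at about -5.5 in these data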
Of the large screens only hits and unclear results are named; the others gave an inactive call. A selection: hits, their analogues and other compounds. The true share with any hit is near 1.6%.

OC1COC(O)C(O)C1O (stereo not given)	none
O=C(c1ccc(CS(=O)c2ccccc2Cl)o1)N1CCN(c2ccccc2)CC1 (stereo not given)	none (no result: KCNQ2 enhance)
O=C(Cc1ccc(Cl)cc1Cl)NCc1cccnc1	none (no result: KCNQ2 enhance)
CC(C)c1csc(CN2CCC(CO)(Cc3cccc(F)c3)CC2)n1	none (no result: KCNQ2 enhance)
CSC(=S)N/N=C/c1ccc(N(C)C)cc1	none
O=[N+]([O-])c1c(NCCO)cc(N2CCCCCC2)c2nonc12	none (no result: KCNQ2 enhance)
COc1ccc(C(CNC(=O)CSc2ccc(Br)cc2)N2CCOCC2)cc1 (stereo not given)	none
Cc1ccc(CNC(=O)c2cnccn2)cc1	none
O=C(NCCc1c[nH]c2ccccc12)c1cc2sccc2n1Cc1ccccc1	KCNQ2 block -6.5
CCOc1ccc(CCn2c(-c3ccco3)nc3ccccc3c2=O)cc1OCC	KCNQ2 block -6.9
CSCCC(NC(=O)c1ccccc1Br)C(=O)NCc1ccc(F)cc1 (stereo not given)	none
COc1ccc(NC(=O)COC(=O)c2ccc([N+](=O)[O-])o2)cc1Cl	none
CC(=O)SC(C[N+](=O)[O-])c1cn(C(C)=O)c2ccccc12 (stereo not given)	KCNQ2 block -5.57
Cc1sc2nc(SCC(=O)NCc3ccco3)n(C)c(=O)c2c1C	none (no result: KCNQ2 enhance)
CCOC(=O)c1c(N2C(=O)C3C4C=CC(C4)C3C2=O)sc2c1CCC(C)C2 (stereo not given)	KCNQ2 enhance 6.7
Cc1cc(Nc2ccccc2)nc(NCc2ccccc2)n1	KCNQ2 block -6.2
COc1ccccc1NC(=O)N(Cc1ccco1)Cc1cc2ccc(C)c(C)c2[nH]c1=O	none (no result: KCNQ2 enhance)
O=C(OCCNC(=O)c1ccc2ccccc2n1)c1ccc(F)cc1	KCNQ2 block -7.27
c1ccc(Cn2c(CNc3nc4ccccc4n3CCN3CCOCC3)nc3ccccc32)cc1	KCNQ2 block -6
COc1cc2c(cc1NC(=O)CSc1nnc(Cc3cccs3)n1Cc1ccco1)oc1ccccc12	none (no result: KCNQ2 enhance)
COc1ccccc1CCNC(C)CCc1ccc(O)cc1 (stereo not given)	none (no result: KCNQ2 enhance)
Cc1ccccc1NC(=O)/C(=C/c1ccco1)c1ccccc1	none (no result: KCNQ2 enhance)
Cc1ccc(SCc2ccc(C(=O)Nc3cccc([N+](=O)[O-])c3C)cc2)cc1	KCNQ2 block -5.6
O=C(Cn1cnc2cc([N+](=O)[O-])ccc2c1=O)Nc1ccc(N2CCOCC2)cc1	none
Cc1cccc(OCc2nnc(SCC(=O)N3CC(=O)Nc4ccccc43)o2)c1	none (no result: KCNQ2 enhance)
Cc1ccn2c(=O)nc(SCC(=O)Nc3ccc4c(c3)OCCO4)nc2c1	none
Cc1ccc(C(=O)O/N=C(\N)c2nonc2N)cc1	none
C/C(=N\O)C1(C)N(O)C(C)(C)C(c2ccco2)=[N+]1[O-] (stereo not given)	none (no result: KCNQ2 enhance)
O=C(c1cc(COc2cccc(C(F)(F)F)c2)on1)N1CCC(Oc2cccnc2)CC1	none
Cc1ccc(C(=O)NC(C)C2CC3CCC2C3)c(C)c1 (stereo not given)	KCNQ2 block -7.72
COc1ccc(OC)c(C(=O)CSc2nnc(Cc3cccs3)n2CCc2ccccc2)c1	KCNQ2 block -7.07
CCCCN(C)CCNC(=O)CCn1nc(-c2ccc(Cl)cc2)ccc1=O	none (no result: KCNQ2 enhance)
Cc1cc(Nc2ccccc2)n(-c2cccc(Cl)c2)n1	KCNQ2 block -6
O=C(CN1CCC(C(=O)c2ccc3c(c2)OCCO3)CC1)NCc1ccc(F)cc1	none (no result: KCNQ2 enhance)
CC(C)(C)OC(=O)N1CCN(C(=O)Nc2ccc3c(c2)OCCO3)CC1	none
Cn1c(O)c(N=Nc2nc(-c3ccccc3)cs2)c2ccccc21	KCNQ2 enhance 21.9
CC1CCC(C(C)C)C(OC(=O)COC(=O)c2ccc(N)cc2)C1 (stereo not given)	none (no result: KCNQ2 enhance)
O=C1NC2(CCCCCC2)C(=O)N1Cc1c(F)cccc1Cl	none (no result: KCNQ2 enhance)
COc1ccc(-c2csc3ncnc(N4CCN(S(=O)(=O)c5cccs5)CC4)c23)cc1	none (no result: KCNQ2 enhance)
CN(C(=O)c1cccc(C(F)(F)F)c1)C1CCCc2ccccc21 (stereo not given)	KCNQ2 block -5.8
CCOC(=O)C1CCCN(CCc2ccccc2)C1 (stereo not given)	none
COc1ccccc1Nc1cc(C(=O)N2CCc3ccccc3C2)c2ccccc2n1	KCNQ2 block -6.3
O=C(Cc1cccs1)NCCSc1c(-c2ccc(Cl)cc2)[nH]c2ccccc12	KCNQ2 block -7.1
Cc1ccc(NCc2nnc(SCC(=O)c3ccccc3)o2)c(C)c1	none (no result: KCNQ2 enhance)
O=C(NCc1ccc(Cl)cc1)c1ccccc1CCc1ccccc1	none
COc1ccc(-n2cc(-c3ccccc3)c3c(NCCCN4CCOCC4)ncnc32)cc1	none (no result: KCNQ2 enhance)
CCc1noc(C)c1C(=O)N(C)CC(=O)Nc1ccc(F)c(F)c1F	none
COc1ccc(N2CCN(C(=O)CSc3ncnc4scc(-c5ccc(C)cc5)c34)CC2)cc1	KCNQ2 block -5.6
CCOC(=O)N1CCN(C(=O)c2cc(S(=O)(=O)N3CCc4ccccc43)ccc2OC)CC1	none
O=C(NC(=S)Nc1cccc2c(O)cccc12)c1ccco1	none
CCOC(=O)CNC(=O)COc1ccc(Cl)cc1Br	none (no result: KCNQ2 enhance)
CSCCC(NC(=O)C1CCC(C)CC1)C(=O)Nc1ccc(NC(C)=O)cc1 (stereo not given)	none (no result: KCNQ2 enhance)
CS(=O)(=O)c1cnc(-c2cccnc2)nc1N	none
COc1ccc(/C=C/C(=O)Nc2ccccc2C(=O)N2CCCC2)cc1	none (no result: KCNQ2 enhance)
Cc1cc(C)c2c(=O)n(CC(=O)NC3CCCC3)sc2n1	none
Cc1nc(NCCCO)c(C#N)c2c1COC(C)(C)C2	none (no result: KCNQ2 enhance)
CC(=O)Nc1cccc(-c2nc3ccccc3[nH]2)c1	none
COCCn1c(SCc2cccc([N+](=O)[O-])c2)nc2ccccc2c1=O	none (no result: KCNQ2 enhance)
O=C(Nc1cccc(F)c1)c1ccc(Cn2cc([N+](=O)[O-])cn2)o1	KCNQ2 enhance 5.49
COc1ccc(C(CNC(=O)C(C)Oc2ccc(Br)cc2)N2CCOCC2)cc1 (stereo not given)	none (no result: KCNQ2 enhance)
CCC(C)(C)n1nnnc1C(c1cc2cc(OC)ccc2[nH]c1=O)N1CCc2ccccc21 (stereo not given)	none
COc1ccc(NC(=O)CN(C)C(=O)CCCN2C(=O)c3cccc4cccc(c34)C2=O)cc1	none
CCOC(=O)C1=C(C)NC(=O)C1CC(=O)O (stereo not given)	none
CCN(CC)C(=O)C1=C(C)Nc2nc3ccccc3n2C1c1cccc(OC)c1 (stereo not given)	KCNQ2 block -7.7
COc1ccc(CNC(=S)Nc2ccccc2Cl)cc1	none
O=C(CNS(=O)(=O)c1ccc(Br)cc1)Nc1ccc2c(c1)OCCO2	none (no result: KCNQ2 enhance)
COc1cc(CNc2ccc3[nH]c(=O)[nH]c3c2)cc(Br)c1OCc1ccc(F)cc1	none
CC(=O)Nc1ccc(NC(=O)C(C)Sc2n[nH]c(=O)n2Cc2ccccc2)cc1 (stereo not given)	none
Cc1cc(C(=O)Nc2cccc(C)c2C)c2ccccc2n1	KCNQ2 block -5.83
Nc1nc2c(Cl)ccc(Cl)c2s1	KCNQ2 enhance 6.02
O=[N+]([O-])c1cccc(S(=O)(=O)NCC2CC3CCC2C3)c1 (stereo not given)	none (no result: KCNQ2 enhance)
